Screens from PubChem BioAssay.
HT1080NT lethal = kills 2HG-producing HT-1080-NT fibrosarcoma cells | HT-1080-NT fibrosarcoma viability, CellTiter-Glo ATP luminescence, 48 h | Potency, µM (doses to about 46.1 µM), hits mostly cytotoxic | 360,000 tested, 1.6% active;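 further: NT is the 2HG producing partner of a matched IDH1 knockdown line; nearly all actives have a fitted effect of over 55% in size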
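HT-1080-NT; 750 cells/well; 5% FBS RPMI; 48 h compound, 37 degrees C; CellTiter-Glo luminescence; curve fitting and curve-class assignment.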
HT1080 IDH1KD tx = kills HT-1080 cells with IDH1 knockdown | 360,000 tested, 2% active | HT-1080 IDH1 knockdown viability, ATP luminescence, 48 h | Potency, µM (doses to about 46.1 µM), most hits filed as cytotoxic
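In this qHTS, HT-1080 cells depleted of IDH1 are exposed for 48 h at 37 °C to compound titrations. Toxicity is scored from CellTiter-Glo luminescence, with DMSO as full viability and medium alone as none.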
DT40 TDP1 CPT = growth inhibition of DT40 Tdp1-/-;hTDP1 cells with camptothecin (screen for TDP1 inhibitors); Potency, µM (doses to about 46.2 µM), most hits filed as inhibitors; chicken DT40 Tdp1-/-;hTDP1 cells + 20 nM CPT, ATP luminescence, 48 h; 420,000 tested, 12% active; further: nearly all actives have a fitted effect of over 55% in size
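Chicken DT40 Tdp1-/- cells complemented with human TDP1, 400 cells/well, exposed to compounds plus 20 nM camptothecin for at least 48 h at 37 C; viability read as ATP content by CellTiter-Glo luminescence.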
ELG1 DNA repair = inhibitors of ELG1-dependent DNA repair in HEK293T cells. AID 504467. 330,000 tested, 2.3% active. HEK293T ELG1-luciferase reporter, luminescence, 16 h; DNA damage induced by 5-fluorouridine. Potency, µM (titrated, usually from 46.1 µM), hits mostly inhibitors; further: nearly all actives have a fitted effect of over 55% in size
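5-Fluorouridine DNA damage + compound/DMSO, 2,000 cells/well, 16 h, 37 °C/5% CO2. ONE-Glo, 30 min RT, luminescence. Readout = decrease in reporter signal.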
DT40 TDP1 no CPT = qHTS for Inhibitors of human tyrosyl-DNA phosphodiesterase 1 (TDP1): qHTS in cells in absence of CPT | 420,000 tested, 15% active | DT40 Tdp1-/- hTDP1 cells, no CPT, ATP luminescence, 48 h | Potency, µM (titrated, usually from 46.2 µM), hits mostly inhibitors | AID 686978, 2013; further: nearly all actives have a fitted effect of over 55% in size
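Stably hTDP1-transfected Tdp1-null chicken DT40 cells were treated with library compounds minus camptothecin and grown for at least 48 hr at 37 °C, after which cellular ATP was quantified by luminescence.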
IL1B secr inh = blocks inflammasome-driven IL-1 beta release. 360,000 tested, 4.7% active. activity change, % at 57.5 µM. THP-1 LPS/ATP IL-1B secretion, AlphaLISA, 16 h; stronger effect = lower value; in the data active means activity change below about -50%; inconclusive means mostly about -30% to -49%
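Secreted IL-1B measured by AlphaLISA bead assay after 16 h compound exposure of THP-1 cells; compounds (final up to 57.5 uM) added 1 h before LPS (250 ng/mL) and ATP (1.25 mM) stimulation; lower signal means less secretion.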
Hits are given with their value; i = inactive; ? = inconclusive; nt = no result given; [ ] = another dose, or the depositor's remark. Shown are actives, neighbours in structure and some others; about 19% of the full set was active somewhere. Unless noted, the call rests on the fitted dose curve; in most records, active means well fitted curve in the direction sought with a large enough effect; inconclusive means small, poorly fitted or top-dose-only effect, or another doubt; inactive means no such curve, though single readings can be large; an effect the other way counts as inactive or inconclusive.

SMILES	HT1080NT lethal	HT1080 IDH1KD tx	DT40 TDP1 CPT	ELG1 DNA repair	DT40 TDP1 no CPT	IL1B secr inh
Cc1cc[n+](C2=C([O-])c3ccccc3C(=O)/C2=N\S(=O)(=O)c2cccs2)cc1C	i	i	?	23µM	?	i
CC(C)(C)c1cc2nc(NCc3cccc(Cl)c3)ccn2n1	?	i	18µM	nt	16µM	i
Cc1cc(Br)ccc1NC(=O)CN(C)C(=O)C1=COCCO1	i	i	i	i	i	i
Cn1c(=O)n(-c2ccc(F)c(Cl)c2)c(=O)c2sc3ccccc3c21	nt	nt	i	nt	i	nt
C#CCOCCOCCOCCNc1nc(N2CCN(C(=O)CCCCCCCCCCNC(=O)[C@@H](CCSC)n3cc(CCO)nn3)CC2)nc(N2CCN(C(=O)CCCCCCCCCCNC(=O)[C@H]([C@@H](C)CC)n3cc(CCCCCN)nn3)CC2)n1	?	?	?	?	16µM	-72
CSc1ncc(C(=O)Nc2cc(C)cc(C)c2)c(-c2ccccc2)n1	nt	nt	i	nt	?	nt
CC(=O)N1c2ccc(S(=O)(=O)NCCC(=O)Nc3ccc(C)c(Cl)c3)cc2CC1C (centres undefined)	i	i	15µM	i	13µM	i
Cc1occc1C(=O)Nc1cccc([N+](=O)[O-])c1	i	i	i	i	i	i
Cc1noc(-c2ccc(NCc3ccccc3)c([N+](=O)[O-])c2)n1	nt	nt	18.4µM	nt	?	nt
COCCN=C1Sc2nc3ccc(C)cc3cc2CN1Cc1cccs1	i	i	?	?	21µM	-87
Cc1ccc(C(=O)N(CC(=O)Nc2sc(C)c(C)c2C(N)=O)C2CCCC2)cc1	i	i	21µM	?	18µM	i
CCOc1ccc(S(=O)(=O)N(CC)CC)cc1NC(=O)CSCc1c(C)noc1C	i	i	?	i	?	i
CCN1CCOC(=O)C1CC(=O)Nc1ccc(C(C)=O)cc1 (centres undefined)	nt	nt	21µM	nt	10µM	nt
CCOc1ccc(/C=N/NC(=S)NC2CC3CC2C2C=CCC32)cc1 (centres undefined)	i	i	16µM	?	16µM	i
COc1cc(-c2cc(NC=O)c3ncc(-c4cccc(C(=O)N(C)C)c4)n3c2)cc(OC)c1OC	i	i	?	nt	15µM	i
Clc1cccc(CNc2ccn3nc(-c4ccccc4)cc3n2)c1	?	i	23µM	nt	21µM	i
CC(C)=CCN1CCN(Cc2cnc(-c3ccccc3)s2)CC1CCO (centres undefined)	i	i	26µM	i	?	i
CCN1CCN(CC(=O)Nc2ccc(C(C)=O)cc2)CC1	i	i	i	i	i	i
O=C(NCc1cccnc1)/C(=C/c1ccc(-c2ccc(Cl)cc2)o1)S(=O)(=O)c1ccccc1	6.3µM	5.6µM	5.2µM	?	7.3µM	-106
COc1cccc(N2CCN(S(=O)(=O)c3ccc4c(c3)NC(=O)CS4)CC2)c1	i	i	i	i	i	i
Cc1ccc(C)c(N2CCN(C(=O)c3cc4cc5ccc(C)cc5nc4o3)CC2)c1	nt	nt	i	nt	?	nt
CCCN1CCc2c(sc3nc(SCC)n(-c4ccccc4)c(=O)c23)C1	i	i	?	i	15µM	i
O=C(NCc1cccs1)c1cc2c(s1)-c1ccccc1OC2	i	i	i	i	?	?
N/C(=N\N=C/c1ccc(Br)cc1)N/N=C\c1ccc(Br)cc1	?	?	?	i	?	-64.1
N=c1c2c(ncn1Cc1ccco1)Oc1c(ccc3ccccc13)C2c1ccccc1 (centres undefined)	16.4µM	?	?	i	?	?
SMILES	HT1080NT lethal	HT1080 IDH1KD tx	DT40 TDP1 CPT	ELG1 DNA repair	DT40 TDP1 no CPT	IL1B secr inh
CCCCN(CCCC)CCCNC(=O)c1ccc2nc(N3CCCCC3)sc2c1	nt	nt	?	nt	23µM	nt
COC(=O)c1c(C)oc2ccc(N(C(=O)c3ccncc3)S(=O)(=O)c3ccc(OC)cc3)cc12	nt	nt	0.58µM	nt	0.52µM	nt
Cc1cccc(C(=O)NNC(=O)c2ccccc2Br)c1	i	i	i	?	i	i
COc1ccc(C(=O)c2cn(Cc3cccc(C)c3)c3cc4c(cc3c2=O)OCO4)cc1	nt	nt	16.4µM	nt	25.9µM	nt
Cc1ccccc1C(=O)Nc1cccc(C(=O)Nc2ccccc2C(=O)O)c1	i	i	i	i	i	i
C/C=C/C=C\C(=O)Nc1cccc(C2=NOC3(C2)C[C@@H](C(N)=O)N(C(=O)c2cc([N+](=O)[O-])cc([N+](=O)[O-])c2)C3)c1 (some centres undefined)	i	i	?	i	i	i
COC(=O)/C=C/C(=O)Nc1ccc(O)c(Cl)c1	i	i	?	i	?	-98.9
CCCOc1ccc(/C=N/n2nnnc2N)cc1OC	i	i	i	?	i	i
Cc1ccc(CN2CCC(CNC(=O)Nc3c(C)cccc3C)C2)cc1 (centres undefined)	nt	nt	i	nt	i	nt
COc1cccc(CN(C)C(=O)c2cccc(S(=O)(=O)N3CCN(c4ccccc4)CC3)c2)c1OC	i	i	18µM	nt	8.2µM	i
CCCCNC(=O)C1C(c2ccc(C(F)(F)F)cc2)=Nc2ccccc2N1C(=O)c1cccc2ccccc12 (centres undefined)	i	i	?	nt	?	i
CN(C(=O)c1cc2nc(-c3ccc4c(c3)OCO4)cc(C(F)(F)F)n2n1)c1ccc(OC(F)(F)F)cc1	nt	nt	i	nt	i	nt
C(=C\c1ccnc2ccccc12)/c1cccnc1	nt	nt	?	nt	13µM	nt
CCOC(=O)N1CCN(C(=O)CN(c2cccc(Cl)c2)S(=O)(=O)c2ccccc2)CC1	nt	nt	i	nt	?	nt
O=C(NCCCN1CCOCC1)C1Cc2c(ccc3ccccc23)O1 (centres undefined)	i	i	?	i	?	i
COCCN1C[C@@H](CO)O[C@@H](n2cnc3c(NCc4ccncc4)ncnc32)C1	i	i	?	nt	i	i
Cn1c(=O)c2cc(C(=O)NCCCN3CCN(c4ccc(F)cc4)CC3)sc2c2ccccc21	nt	nt	?	nt	2.9µM	nt
CCN(c1ccccc1)S(=O)(=O)c1ccc(Cl)c(NC(=O)CN(C)C2CCN(C)CC2)c1	?	23.1µM	?	i	16.4µM	-54.6
CCCCCCCCN1[C@@H](CC(=O)OCC)c2cc(C(F)(F)F)ccc2S1(=O)=O	i	i	?	nt	16µM	i
O=[N+]([O-])CC(c1ccccc1)c1c[nH]c2ccccc12 (centres undefined)	?	15µM	7.3µM	nt	5.8µM	i
CCCS(=O)(=O)NCc1c(C)ncc2c1CCN(C(=O)c1ccc3[nH]c4c(c3c1)CCCC4)C2	nt	nt	i[9.04 µM]	nt	?	nt
C[C@H](CO)N1C[C@H](C)[C@@H](CN(C)S(C)(=O)=O)Oc2ccc(NC(=O)NC3CCCCC3)cc2C1=O	i	i	i	?	i	i
O=C(Nc1cccc(Cn2cccn2)c1)c1cc2c(s1)CCCC2	i	?	?	?	11µM	i
Cc1ccccc1C(=O)NC1CCN(CC(=O)NCc2ccc(F)cc2)CC1	i	i	i	i	i	i
